Experimental findings from PubChem BioAssay AID1053143 (Broad Institute, 2014) are described below.

Among all 3,400 compounds or so, about 120 (3.5%) were called active. These entries were drawn from the full list. Potency and affinity values are given separately. A number with no mark means an inactive call. No rule for the calls is given here.

A short description of this experiment: HepG2 cell cytotoxicity, dose response, cytotoxicity control, ATP luminescence, cherry-pick, activator set 2 (AID 1053143). The following applies: HepG2 viability, CellTiter-Glo ATP luminescence, 72 h; series mostly up to 26 µM; activity change, negative = cytotoxicity: at the top concentration. Background: Cellular ATP, detected with luciferase, serves as a proxy for viable cell number.
In the case of `O=[N+]([O-])c1ccc2nc(-c3ccccc3[N+](=O)[O-])[nH]c2c1`, the “activity change, negative = cytotoxicity” value is -5.65%.

For the compound `CC(C)(C)NC(=O)c1cccc(NC(=O)c2cccc(O)c2)c1`, the “activity change, negative = cytotoxicity” value was -6.98%.

On to `CCC(=O)Nc1cc(NC(=O)CSc2ncc(-c3ccc(F)cc3)n2Cc2ccco2)ccc1C`, for which the “activity change, negative = cytotoxicity” value is -14.2%.

For the compound `O=C(CSc1nncs1)NC(=O)Nc1ccc2c(c1)OCCO2`, the “activity change, negative = cytotoxicity” value was -4.21%.

For the compound `Cc1ccc(NC(=O)c2cc(-c3cccs3)on2)cc1C`, the “activity change, negative = cytotoxicity” value is 12.4%.

Take `CC(C)NC(=O)c1cc(-c2cccs2)on1`: the “activity change, negative = cytotoxicity” value is -17.5%.

Take `CCOC(=O)c1ccc(NC(=O)C2CC3CCC2C3)cc1` (configuration not stated): the “activity change, negative = cytotoxicity” value is -0.283%.

With `CCOc1ccc(C(=O)Nc2ccc3[nH]ncc3c2)cc1`, the “activity change, negative = cytotoxicity” value was -17.4%.

For the compound `CCOc1ccc(C(=O)NC2CCCCCCC2)cc1`, the “activity change, negative = cytotoxicity” value was -19.9% [at 12 µM].

For `O=C(Nc1ccc2ccccc2n1)c1ccccc1Cl`, the “activity change, negative = cytotoxicity” value is -20.5%.

Turning to `Cn1c(CCNC(=O)c2ccco2)nc2cc(NC(=O)c3ccco3)ccc21`, the “activity change, negative = cytotoxicity” value is 17%.

Turning to `Cc1ccc(C(=O)Nc2nc3ccc(Cl)cc3s2)o1`, the “activity change, negative = cytotoxicity” value is -14.4%.

With `O=C(Nc1nc2cc3c(cc2s1)OCCO3)C1CCCCC1`, the “activity change, negative = cytotoxicity” value is -13.1%.

For the compound `CC(=O)Nc1nc2cc3c(cc2s1)OCCO3`, the “activity change, negative = cytotoxicity” value is 4.89%.

Consider `O=C(Nc1nc2ccc(F)cc2s1)c1cccs1`, for which the “activity change, negative = cytotoxicity” value was -9.76%.

As to `CN(C)S(=O)(=O)c1ccc2nc(NC(=O)c3cccnc3)sc2c1`, the “activity change, negative = cytotoxicity” value was -8.19%.

As to `O=C(Nc1nc2cc3c(cc2s1)OCO3)C1CCCCC1`, the “activity change, negative = cytotoxicity” value is 39.8%.

As for `CC(C)(C)C(=O)Nc1nc2cc3c(cc2s1)OCO3`, the “activity change, negative = cytotoxicity” value was -18.5%.

Take `COc1ccc2nc(NC(=O)c3ccccc3O)sc2c1`: the “activity change, negative = cytotoxicity” value is -6.8%.

As for `Nc1[nH]n(-c2ccccc2)c(=O)c1N=Nc1ccccc1`, the “activity change, negative = cytotoxicity” value is -8.67%.

On to `CC(=O)Nc1cccc(-c2csc(Nc3ncccn3)n2)c1`, for which the “activity change, negative = cytotoxicity” value was 4.47%.

With `COc1ccc(N(C(=O)c2ccc(S(=O)(=O)N3CCCC3)cc2)C2C=CS(=O)(=O)C2)cc1` (configuration not stated), the “activity change, negative = cytotoxicity” value is -4.95%.

Turning to `N/C(=N\OC(=O)c1ccc2c(c1)OCO2)c1ccncc1`, the “activity change, negative = cytotoxicity” value was -0.949%.

For the compound `N#Cc1cccc(NC(=O)COC(=O)Cn2nc(-c3ccccc3)oc2=O)c1`, the “activity change, negative = cytotoxicity” value is -7.49%.

For `CC1CC(O)C(C)CN1` (configuration not stated), the “activity change, negative = cytotoxicity” value is 9.74%.

As to `O=C(NC1CCCCC1)c1ccc2ccccc2c1`, the “activity change, negative = cytotoxicity” value is -2.43%.

As for `CCc1ccccc1Nc1nc(N)nc(CSCC(=O)Nc2ccc(C)c(C)c2)n1`, the “activity change, negative = cytotoxicity” value is -11.2%.

Turning to `O=c1[nH]c(-c2ccccc2)nnc1-c1ccccc1`, the “activity change, negative = cytotoxicity” value was -10.4%.

On to `O=C(OCC(=O)c1ccc(Br)s1)c1ccc(O)cc1`, for which the “activity change, negative = cytotoxicity” value was -0.455%.

Regarding `c1cncc(CNc2cccc(-c3nc4ccccc4[nH]3)c2)c1`, the “activity change, negative = cytotoxicity” value is 6.83% [at 12 µM].

Consider `O=C(Nc1ccc(-c2nc3ccccc3o2)cc1)c1cccnc1`, for which the “activity change, negative = cytotoxicity” value is 10.4%.

Regarding `Cc1ccc(-c2cc3nc(NCCc4ccncc4)n(C)c(=O)c3s2)cc1`, the “activity change, negative = cytotoxicity” value was -1.72%.

In the case of `O=C(Cc1ccccc1)Nc1ccc(N2CCCCC2)cc1`, the “activity change, negative = cytotoxicity” value was -10%.

As to `Cc1ccc(C(=O)Nc2ccc(N3CCCCC3)cc2)cc1`, the “activity change, negative = cytotoxicity” value is -5.53%.

In the case of `COc1ccc(-c2cn3cccc(C)c3n2)cc1F`, the “activity change, negative = cytotoxicity” value was -15.3%.

For `COc1ccc(C2=Nc3ccccc3N(C(=O)c3ccc4ncccc4c3)C2C(=O)NC(C)(C)C)cc1` (configuration not stated), the “activity change, negative = cytotoxicity” value was -21.3%.

On to `CN(C)c1ccc(N=Nc2ccc(S(N)(=O)=O)cc2)cc1`, for which the “activity change, negative = cytotoxicity” value is -4.4%.

On to `CCNS(=O)(=O)c1ccc2nc(NC(=O)/C=C/c3cc(OC)c(OC)c(OC)c3)sc2c1`, for which the “activity change, negative = cytotoxicity” value is -1.13%.

Consider `Cc1ccc2nc(/C=C/c3cccc(F)c3)ccc2c1`, for which the “activity change, negative = cytotoxicity” value was -21.2%.

As to `COc1cc(/C=C/c2ccc3cccc(O)c3n2)cc(Cl)c1OC`, the “activity change, negative = cytotoxicity” value is -24.2%.

Turning to `Cc1cccc(/C=C/c2ccccc2)n1`, the “activity change, negative = cytotoxicity” value is 5.81%.

As to `Cc1cccc(NC(=O)Nc2ccc3c(c2)OCO3)n1`, the “activity change, negative = cytotoxicity” value is -21.1%.

On to `O=C(NC1CCCC1)c1noc2c1CCCCC2`, for which the “activity change, negative = cytotoxicity” value is 5.25%.

In the case of `O=C(NC1CCCCCCC1)NC1CCCCC1`, the “activity change, negative = cytotoxicity” value was 1.7%.

Consider `O=C(Nn1c(SCc2cccc([N+](=O)[O-])c2)nc2ccccc2c1=O)c1ccccc1`, for which the “activity change, negative = cytotoxicity” value was -5.38%.

On to `O=C(Nc1ccc(N2CCCC2)cc1)c1cccc(Cl)c1`, for which the “activity change, negative = cytotoxicity” value was -16.3%.

`Cc1ccc(Nc2cc(C)nc(-c3ccccc3O)n2)cc1`: the “activity change, negative = cytotoxicity” value was -4.25%.

In the case of `O=C(O)c1ccc(N/N=C/c2cccc3cccnc23)cc1`, the “activity change, negative = cytotoxicity” value is -16.7%.

Take `Oc1ccccc1/C=N/Nc1cccc2cccnc12`: the “activity change, negative = cytotoxicity” value is -6.46%.

Regarding `COc1ccc(-c2cc3cc(OC)c(OC)cc3cn2)cc1`, the “activity change, negative = cytotoxicity” value was -3.55%.

For the compound `COc1cccc(NC(=O)NCc2ccccn2)c1`, the “activity change, negative = cytotoxicity” value is 0.982%.

For `Cc1cccc(-n2ncc3c(N4CCC(C)CC4)ncnc32)c1`, the “activity change, negative = cytotoxicity” value is 0.798%.

As for `Cc1nn(Cc2ccccc2Cl)c(Cl)c1C(=O)NCCc1ccccc1`, the “activity change, negative = cytotoxicity” value is 1.52%.

In the case of `CN(C)C(=O)c1ccc(-c2cc(C(F)(F)F)nn2C)s1`, the “activity change, negative = cytotoxicity” value is -17.9%.

On to `Cc1ccnc(NC(=O)c2ccc([N+](=O)[O-])s2)c1`, for which the “activity change, negative = cytotoxicity” value is -23.6%.

For `O=C(COc1ccc(Cl)cc1)Nc1ncc([N+](=O)[O-])s1`, the “activity change, negative = cytotoxicity” value is -16.9%.

With `Brc1ccccc1-c1nc2c3ccccc3ncn2n1`, the “activity change, negative = cytotoxicity” value is -16.9%.

`Cc1nc2nc(-c3cccs3)cn2nc1C`: the “activity change, negative = cytotoxicity” value was -15.8%.

With `O=c1[nH]c2ccccc2nc1-c1cccs1`, the “activity change, negative = cytotoxicity” value is -22%.

In the case of `COc1ccc(-c2ccc(SCC(=O)Nc3cc(C)on3)nn2)cc1OC`, the “activity change, negative = cytotoxicity” value was -11.4%.

`Cc1ccc(C(=O)OCC(=O)c2ccccc2)cc1`: the “activity change, negative = cytotoxicity” value was 3.4%.

In the case of `Cc1nc(SCC(=O)c2cccs2)c2oc3ccccc3c2n1`, the “activity change, negative = cytotoxicity” value was -3.26%.
